What was measured:
[1] = biological target: T1, GST-Nv-NF-kB (Ser allele) (Nematostella vectensis, UniProt A7UNT2 2-411); assay: protein-binding microarray (PBM); PBM: ~300 nM protein, 6 mM HEPES pH 7.8, 80 mM KCl, 0.5 mM EDTA, 0.5 mM EGTA, 6% glycerol, 35 ng/ul poly-dIdC, 1% milk, 1 h, room temperature; Ap Aiptasia and Nv Nematostella (sea anemones) / Co Capsaspora / Aq Amphimedon (sponge) / Dm Drosophila / Hu human; RHD is the Rel homology domain; high values mean tight binding; conditions: dsDNA, one strand shown
T1 sequence: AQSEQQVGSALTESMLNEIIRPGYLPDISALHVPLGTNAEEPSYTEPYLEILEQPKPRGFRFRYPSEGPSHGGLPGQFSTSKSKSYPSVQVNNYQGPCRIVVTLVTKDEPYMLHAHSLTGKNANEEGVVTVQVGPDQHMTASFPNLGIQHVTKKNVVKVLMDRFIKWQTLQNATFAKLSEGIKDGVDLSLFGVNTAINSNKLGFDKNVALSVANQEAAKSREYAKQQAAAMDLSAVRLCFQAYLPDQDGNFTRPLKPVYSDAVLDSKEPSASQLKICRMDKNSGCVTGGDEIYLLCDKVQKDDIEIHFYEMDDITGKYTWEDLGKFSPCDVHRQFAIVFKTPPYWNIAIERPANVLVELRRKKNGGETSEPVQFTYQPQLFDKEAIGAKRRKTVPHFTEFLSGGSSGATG

GST-Hu-p50 = GST-Hu-p50 (Homo sapiens, UniProt P19838 7-356); assay: as above; conditions: dsDNA, one strand shown
Sequence of GST-Hu-p50 (P19838 7-356): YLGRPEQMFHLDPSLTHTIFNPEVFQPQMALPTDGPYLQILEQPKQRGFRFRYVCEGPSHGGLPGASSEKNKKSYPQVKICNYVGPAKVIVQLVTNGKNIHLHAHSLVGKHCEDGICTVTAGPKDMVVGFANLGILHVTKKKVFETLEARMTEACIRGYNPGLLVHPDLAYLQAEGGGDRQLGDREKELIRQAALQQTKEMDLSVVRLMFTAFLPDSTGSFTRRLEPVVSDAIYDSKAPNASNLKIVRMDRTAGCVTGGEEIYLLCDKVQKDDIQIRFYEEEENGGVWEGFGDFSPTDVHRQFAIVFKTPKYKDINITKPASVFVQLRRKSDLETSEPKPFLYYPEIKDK

Row | Sequence | binding signal [1] [z-score] | binding signal (GST-Hu-p50) [z-score]
1 | CCGATTAACATCAAGGTAATCCCTGATGTTAATCGGGTCTTGATTCGCTTGACGCTGCTG | 2.34 | 1.4
2 | CCGATTAACATCAAAAACTACCCTGATGTTAATCGGGTCTTGATTCGCTTGACGCTGCTG | 4.59 | 3.73
3 | CCGATTAACATCACGGGGAGTCCTGATGTTAATCGGGTCTTGATTCGCTTGACGCTGCTG | 4.29 | 3.39
4 | CCGATTAACATCAAATTCCCAAATGATGTTAATCGGGTCTTGATTCGCTTGACGCTGCTG | 3.82 | 3.01
5 | CCGATTAACATCAGGACCGTCCCTGATGTTAATCGGGTCTTGATTCGCTTGACGCTGCTG | 1.36 | 2.66
6 | CCGATTAACATCAGACTTCCCCATGATGTTAATCGGGTCTTGATTCGCTTGACGCTGCTG | 6.11 | 4.73
7 | CCGATTAACATCACTGGGAAAACTGATGTTAATCGGGTCTTGATTCGCTTGACGCTGCTG | 3.57 | 2.39
8 | CCGATTAACATCAGGCACCCCCCTGATGTTAATCGGGTCTTGATTCGCTTGACGCTGCTG | 3.18 | 4.38
9 | CCGATTAACATCAGAAATTACCATGATGTTAATCGGGTCTTGATTCGCTTGACGCTGCTG | 3.08 | 2.24
10 | CCGATTAACATCAGAGTCCCCCCTGATGTTAATCGGGTCTTGATTCGCTTGACGCTGCTG | 5.12 | 5.06
11 | CCGATTAACATCAAAAAATACCATGATGTTAATCGGGTCTTGATTCGCTTGACGCTGCTG | 2.92 | 2.43
12 | CCGATTAACATCAAGGGGGGATATGATGTTAATCGGGTCTTGATTCGCTTGACGCTGCTG | 4.16 | 4.95
13 | CCGATTAACATCATTTATCCCGGTGATGTTAATCGGGTCTTGATTCGCTTGACGCTGCTG | 1.28 | 1.33
14 | CCGATTAACATCATTCGGGAAAATGATGTTAATCGGGTCTTGATTCGCTTGACGCTGCTG | 4.94 | 3.03
15 | CCGATTAACATCAGGGAATTACATGATGTTAATCGGGTCTTGATTCGCTTGACGCTGCTG | 4.68 | 3.82
16 | CCGATTAACATCACGGGATTTCCTGATGTTAATCGGGTCTTGATTCGCTTGACGCTGCTG | 3.47 | 3.82
17 | CCGATTAACATCACGGGAAACCCTGATGTTAATCGGGTCTTGATTCGCTTGACGCTGCTG | 3.35 | 2.62
18 | CCGATTAACATCAATTTTTCCCATGATGTTAATCGGGTCTTGATTCGCTTGACGCTGCTG | 5.77 | 3.53
19 | CCGATTAACATCAGGAATTTACCTGATGTTAATCGGGTCTTGATTCGCTTGACGCTGCTG | 4.26 | 3.27
20 | CCGATTAACATCAAGGGAATACCTGATGTTAATCGGGTCTTGATTCGCTTGACGCTGCTG | 4.14 | 2.34
21 | CCGATTAACATCACATACTCCCCTGATGTTAATCGGGTCTTGATTCGCTTGACGCTGCTG | 4.25 | 3.33
22 | CCGATTAACATCAGGTAATCCCATGATGTTAATCGGGTCTTGATTCGCTTGACGCTGCTG | 2.09 | 1.44
23 | CCGATTAACATCAATGGGAATTCTGATGTTAATCGGGTCTTGATTCGCTTGACGCTGCTG | 4.57 | 3.4
24 | CCGATTAACATCAAACACTCCCCTGATGTTAATCGGGTCTTGATTCGCTTGACGCTGCTG | 4.23 | 3.6
25 | CCGATTAACATCAGGGGGAGTGATGATGTTAATCGGGTCTTGATTCGCTTGACGCTGCTG | 4.81 | 4.48

Row | Sequence | binding signal [1] [z-score] | binding signal (GST-Hu-p50) [z-score]
26 | CCGATTAACATCAGGGCGTCCCCTGATGTTAATCGGGTCTTGATTCGCTTGACGCTGCTG | 4.47 | 4.86
27 | CCGATTAACATCAGGCGATTCCCTGATGTTAATCGGGTCTTGATTCGCTTGACGCTGCTG | 2.44 | 1.92
28 | CCGATTAACATCAGGGCTTTACCTGATGTTAATCGGGTCTTGATTCGCTTGACGCTGCTG | 1.71 | 2.02
29 | CCGATTAACATCAGGGAAAGAAATGATGTTAATCGGGTCTTGATTCGCTTGACGCTGCTG | 3.86 | 2.62
30 | CCGATTAACATCAGGGGGATGTATGATGTTAATCGGGTCTTGATTCGCTTGACGCTGCTG | 5.85 | 4.84
31 | CCGATTAACATCACGGGACCCCCTGATGTTAATCGGGTCTTGATTCGCTTGACGCTGCTG | 3.8 | 3.54
32 | CCGATTAACATCACGGGAATTTCTGATGTTAATCGGGTCTTGATTCGCTTGACGCTGCTG | 6.48 | 4.6
33 | CCGATTAACATCACCCCTCCCCGTGATGTTAATCGGGTCTTGATTCGCTTGACGCTGCTG | 3.23 | 3.01
34 | CCGATTAACATCAGGGTATTTACTGATGTTAATCGGGTCTTGATTCGCTTGACGCTGCTG | 4.72 | 5.1
35 | CCGATTAACATCAAATAGCCCCCTGATGTTAATCGGGTCTTGATTCGCTTGACGCTGCTG | 3.62 | 4.73
36 | CCGATTAACATCAGGACAGTCCCTGATGTTAATCGGGTCTTGATTCGCTTGACGCTGCTG | 2.87 | 4.04
37 | CCGATTAACATCAAATCACCCCCTGATGTTAATCGGGTCTTGATTCGCTTGACGCTGCTG | 5.42 | 4.62
38 | CCGATTAACATCAAATTCCCAGATGATGTTAATCGGGTCTTGATTCGCTTGACGCTGCTG | 3.83 | 2.58
39 | CCGATTAACATCACCAAAACCCCTGATGTTAATCGGGTCTTGATTCGCTTGACGCTGCTG | 4.14 | 4.83
40 | CCGATTAACATCACCTTGGGAAATGATGTTAATCGGGTCTTGATTCGCTTGACGCTGCTG | 2.17 | 2.17
41 | CCGATTAACATCACATATTTCCCTGATGTTAATCGGGTCTTGATTCGCTTGACGCTGCTG | 5.42 | 3.71
42 | CCGATTAACATCAGGGACAAAAATGATGTTAATCGGGTCTTGATTCGCTTGACGCTGCTG | 3.37 | 2.61
43 | CCGATTAACATCAGGGGACTATATGATGTTAATCGGGTCTTGATTCGCTTGACGCTGCTG | 4.77 | 4.35
44 | CCGATTAACATCAGAGAAGTCCCTGATGTTAATCGGGTCTTGATTCGCTTGACGCTGCTG | 5.95 | 5.25
45 | CCGATTAACATCAGGGAAAAAACTGATGTTAATCGGGTCTTGATTCGCTTGACGCTGCTG | 6.38 | 4.02
46 | CCGATTAACATCAGGGAAAACGATGATGTTAATCGGGTCTTGATTCGCTTGACGCTGCTG | 6.01 | 2.13
47 | CCGATTAACATCAGGGAATTAACTGATGTTAATCGGGTCTTGATTCGCTTGACGCTGCTG | 3.91 | 2.81
48 | CCGATTAACATCAGGGGAGGTACTGATGTTAATCGGGTCTTGATTCGCTTGACGCTGCTG | 4.46 | 3.17
49 | CCGATTAACATCAGGGATTCCCATGATGTTAATCGGGTCTTGATTCGCTTGACGCTGCTG | 3.26 | 3.48
50 | CCGATTAACATCAGACATTCCCATGATGTTAATCGGGTCTTGATTCGCTTGACGCTGCTG | 2.32 | 1.02

Row | Sequence | binding signal [1] [z-score] | binding signal (GST-Hu-p50) [z-score]
51 | CCGATTAACATCAGGGGAACACATGATGTTAATCGGGTCTTGATTCGCTTGACGCTGCTG | 5.55 | 3.37
52 | CCGATTAACATCACGGAGTCCCCTGATGTTAATCGGGTCTTGATTCGCTTGACGCTGCTG | 4.71 | 5.13
53 | CCGATTAACATCAGAAATTCCCATGATGTTAATCGGGTCTTGATTCGCTTGACGCTGCTG | 5.93 | 4.64
54 | CCGATTAACATCAGGCCATCCCCTGATGTTAATCGGGTCTTGATTCGCTTGACGCTGCTG | 3.8 | 3.33
55 | CCGATTAACATCAGGGATTTACCTGATGTTAATCGGGTCTTGATTCGCTTGACGCTGCTG | 5.26 | 4.74
56 | CCGATTAACATCAACGCCCCCCCTGATGTTAATCGGGTCTTGATTCGCTTGACGCTGCTG | 4.55 | 4.25
57 | CCGATTAACATCAAAGTACCCCCTGATGTTAATCGGGTCTTGATTCGCTTGACGCTGCTG | 5.79 | 4.53
58 | CCGATTAACATCAGGGACAACCCTGATGTTAATCGGGTCTTGATTCGCTTGACGCTGCTG | 3.39 | 2.91
59 | CCGATTAACATCAGGGCCCCCCCTGATGTTAATCGGGTCTTGATTCGCTTGACGCTGCTG | 3.34 | 4.39
60 | CCGATTAACATCAGGACTTCCCATGATGTTAATCGGGTCTTGATTCGCTTGACGCTGCTG | 1.03 | 1.76
61 | CCGATTAACATCAAAAAAAGTCCTGATGTTAATCGGGTCTTGATTCGCTTGACGCTGCTG | 1.42 | 2.19
62 | CCGATTAACATCACTAAATTCCCTGATGTTAATCGGGTCTTGATTCGCTTGACGCTGCTG | 5.8 | 4.08
63 | CCGATTAACATCAGGGAAAGGAATGATGTTAATCGGGTCTTGATTCGCTTGACGCTGCTG | 2.07 | 1.29
64 | CCGATTAACATCAGGGGGTACACTGATGTTAATCGGGTCTTGATTCGCTTGACGCTGCTG | 3.94 | 3.13
65 | CCGATTAACATCAGGAATTACCATGATGTTAATCGGGTCTTGATTCGCTTGACGCTGCTG | 2.03 | 2.05
66 | CCGATTAACATCAGGGGGTGAAATGATGTTAATCGGGTCTTGATTCGCTTGACGCTGCTG | 4.3 | 4.19
67 | CCGATTAACATCAGGAGAACCCCTGATGTTAATCGGGTCTTGATTCGCTTGACGCTGCTG | 1.24 | 3.68
68 | CCGATTAACATCAGAATTGCCCCTGATGTTAATCGGGTCTTGATTCGCTTGACGCTGCTG | 2.89 | 4.35
69 | CCGATTAACATCAGAAAATGCCCTGATGTTAATCGGGTCTTGATTCGCTTGACGCTGCTG | 1.55 | 2.79
70 | CCGATTAACATCAGGGCATACCCTGATGTTAATCGGGTCTTGATTCGCTTGACGCTGCTG | 1.31 | 1.86
71 | CCGATTAACATCAAATCTTTCCCTGATGTTAATCGGGTCTTGATTCGCTTGACGCTGCTG | 6.25 | 3.68
72 | CCGATTAACATCAATATTTCCCATGATGTTAATCGGGTCTTGATTCGCTTGACGCTGCTG | 3.55 | 3.27
73 | CCGATTAACATCAGGATCTTCCCTGATGTTAATCGGGTCTTGATTCGCTTGACGCTGCTG | 1.87 | 1.9
